A short description of assay [1]: small molecules captured by biotinylated probe aFSTL3 – biochemical, small-molecule microarray, fluorescence 635/667, stem cell growth factor project, primary screen (AID 1064).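 Note: measures binding of the biotinylated anti-FSTL3 antibody to printed compounds.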 As to conditions: higher = more signal.
Assay [2] is described as follows: binders from COS7 lysate, DM2A8 probe, primary screen, torsin A project, cell lysate, small-molecule microarray, fluorescence 635/667 (AID 1065). To be noted: higher = more signal, COS7 lysate expressing mutant human TOR1A.
Assay [3] in a line: small molecules captured by biotinylated probe aFGF2 – biochemical, small-molecule microarray, fluorescence 635/667, stem cell growth factor project, primary screen (AID 1067).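 Note: measures binding of biotinylated aFGF2 protein to printed compounds on slides; z-score merges feature fluorescence and signal-to-noise across triplicate slides.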 To be noted: higher = more signal.
Assay [4] is described as follows: small molecules captured by biotinylated probe aFGF10 – biochemical, small-molecule microarray, fluorescence 635/667, stem cell growth factor project, primary screen (AID 1071).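 Note: score merges 667 nm spot intensity and signal to noise from triplicate slides.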 As to conditions: higher = more signal.
The target in assay [5] is Neurogenic locus notch homolog protein 2 (Homo sapiens) (UniProt Q04721). Nature of the assay: small molecules binding Notch2 protein – biochemical, small-molecule microarray, 635 nm fluorescence, stem cell growth factors, primary screen (AID 1073). To be noted: higher = more signal.
The target in assay [6] is Pro-neuregulin-1, membrane-bound isoform (Homo sapiens) (UniProt Q02297). Briefly: small molecules binding neuregulin-1 protein – biochemical, small-molecule microarray, fluorescence 635/667, psychiatric disease protein project, primary screen (AID 1075).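 Note: score combines 667 nm spot fluorescence with signal to noise.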 To be noted: NRG1 binding, 635 nm fluorescence, higher = more signal.
Pro-neuregulin-1, membrane-bound isoform (Homo sapiens), sequence (Q02297 whole entry, looked up, the tested form may be a part, canonical isoform): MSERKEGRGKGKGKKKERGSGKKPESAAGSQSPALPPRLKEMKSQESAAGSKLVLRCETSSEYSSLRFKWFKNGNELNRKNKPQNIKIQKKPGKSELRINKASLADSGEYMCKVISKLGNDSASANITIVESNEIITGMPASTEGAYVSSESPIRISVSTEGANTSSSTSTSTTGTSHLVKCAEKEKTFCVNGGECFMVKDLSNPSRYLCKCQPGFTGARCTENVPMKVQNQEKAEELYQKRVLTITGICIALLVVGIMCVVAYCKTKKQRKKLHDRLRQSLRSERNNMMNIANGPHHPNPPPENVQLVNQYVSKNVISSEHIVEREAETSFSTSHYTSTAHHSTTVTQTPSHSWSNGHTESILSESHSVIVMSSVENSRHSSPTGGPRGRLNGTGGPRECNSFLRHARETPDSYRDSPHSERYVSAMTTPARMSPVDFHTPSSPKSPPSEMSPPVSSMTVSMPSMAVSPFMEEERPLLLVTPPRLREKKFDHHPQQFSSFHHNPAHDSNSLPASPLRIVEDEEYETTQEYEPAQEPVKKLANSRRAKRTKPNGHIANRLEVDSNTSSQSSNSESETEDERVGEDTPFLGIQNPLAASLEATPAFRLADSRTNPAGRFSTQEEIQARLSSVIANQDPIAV
In assay [7] the test system is Neuregulin-1 EGF-like domain. Nature of the assay: small molecules binding NRG1 EGF domain – biochemical, small-molecule microarray, 635 nm fluorescence, primary screen (AID 1081).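 Note: binding of the protein to compounds printed on small-molecule microarray slides.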 As to conditions: higher = more signal.
Assay [8] in a line: FRG1 expression reporter modulators in myotubes – cell-based, C2C12 myotubes, firefly/Renilla luciferase, luminescence, FRG1 inhibition for FSHD, primary screen (AID 1084). To be noted: FRG1 promoter luciferase, higher = more signal, called active from +8 up or from −8 down.
Assay [9] in a line: small molecules captured by biotinylated probe aFST – biochemical, small-molecule microarray, fluorescence 635/667, stem cell growth factor project, primary screen (AID 1086).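 Note: score merges 667 nm fluorescence with signal-to-noise of each printed compound spot.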 To be noted: higher = more signal.
Assay [10] can be described thus: binders of probe aHhip on microarray, primary screen, stem cell growth factor project, biochemical, small-molecule microarray, fluorescence 635/667 (AID 1087).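 Note: score merges spot fluorescence at 667nm with spot signal to noise ratio.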 As to conditions: higher = more signal.
In assay [11] the test system is PRMT1 (protein arginine N-methyltransferase 1). Nature of the assay: small molecules binding arginine methyltransferase PRMT1 – biochemical, small-molecule microarray, 635 nm fluorescence, primary screen (AID 1088).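 Note: binding of Prmt1 protein to compounds spotted on small-molecule microarray slides.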 As to conditions: higher = more signal.
A short description of assay [12]: growth effects on S. cerevisiae YJM789 – YJM789 clinical isolate, OD600, 24 h, basal, primary screen (AID 1089).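 Note: growth of clinical yeast isolate S. cerevisiae YJM 789 seeded 1000 cells per well; test concentration not given here.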 To be noted: higher = more signal, called active from +8 up or from −8 down.
Assay [13] in a line: S. pombe growth modifiers, basal conditions – strain 972, OD600, 24 h, no modulator, primary screen (AID 1090).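 Note: basal condition with compound alone and no growth modifier present; test concentration not given here.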 To be noted: S. pombe 972 growth, higher = more signal, called active from +8 up or from −8 down.
The nature of assay [14]: budding yeast growth modifiers under rapamycin – strain BY4716, OD600, 96 h, primary screen (AID 1091). Note: test concentration not given here. As to conditions: S. cerevisiae BY4716 + rapamycin, higher = more signal, called active from +8 up or from −8 down.
In assay [15] the target is Torsin-1A-interacting protein 2 (Homo sapiens) (UniProt Q8NFQ8). Nature of the assay: small molecules binding lysate-expressed LULL1 – cell lysate, human LULL1 lysate, 635/667 nm fluorescence, primary screen (AID 1092).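 Note: score merges per-feature 667 nm fluorescence with signal-to-noise.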 As to conditions: small-molecule microarray, hLULL1 lysate binding, 635 nm fluorescence; higher = more signal.
Torsin-1A-interacting protein 2 (Homo sapiens), sequence (Q8NFQ8 whole entry, looked up): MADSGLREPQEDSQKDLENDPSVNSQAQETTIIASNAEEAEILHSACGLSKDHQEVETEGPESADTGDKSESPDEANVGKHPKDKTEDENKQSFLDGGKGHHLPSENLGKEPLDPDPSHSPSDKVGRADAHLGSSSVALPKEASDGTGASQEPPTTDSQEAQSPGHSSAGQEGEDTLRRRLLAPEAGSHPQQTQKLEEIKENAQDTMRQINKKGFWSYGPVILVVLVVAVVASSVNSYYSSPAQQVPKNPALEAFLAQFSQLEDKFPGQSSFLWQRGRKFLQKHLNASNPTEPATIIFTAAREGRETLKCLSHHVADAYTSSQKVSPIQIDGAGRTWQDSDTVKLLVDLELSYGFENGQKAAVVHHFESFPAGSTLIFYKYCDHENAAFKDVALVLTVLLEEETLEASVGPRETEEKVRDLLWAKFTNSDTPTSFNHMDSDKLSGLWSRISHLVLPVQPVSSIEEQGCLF
The nature of assay [16]: optical density change of DRC41 E. coli – strain DRC41, OD650, 24 h, E. coli filamentation project, primary screen (AID 1093).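 Note: MC1000 strain lacking acrAB efflux and sulA so SOS filamentation is blocked; test concentration not given here.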 As to conditions: E. coli DRC41 growth, higher = more signal, called active from +8 up or from −8 down.
Assay [17] is described as follows: probe aLefty2 binding to arrayed compounds – biochemical, biotinylated probe, 635/667 nm fluorescence, primary screen (AID 1094).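 Note: score merges spot fluorescence near 667 nm with spot signal-to-noise ratio.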 To be noted: small-molecule microarray, higher = more signal.
Assay [18] relates to Noggin (protein binding on small-molecule microarray). Nature of the assay: small molecules binding Noggin protein – biochemical, 635/667 nm fluorescence, primary screen (AID 1095).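 Note: score merges 667 nm feature fluorescence with signal to noise over triplicate slides.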 As to conditions: 635 nm fluorescence, higher = more signal.
The target of assay [19] is Neurogenic locus notch homolog protein 3 (Homo sapiens) (UniProt Q9UM47). Nature of the assay: small molecules binding NOTCH3 protein – biochemical, 635/667 nm fluorescence, primary screen (AID 1096). As to conditions: small-molecule microarray, 635 nm fluorescence, higher = more signal.
Neurogenic locus notch homolog protein 3 (Homo sapiens), sequence (Q9UM47 whole entry, looked up): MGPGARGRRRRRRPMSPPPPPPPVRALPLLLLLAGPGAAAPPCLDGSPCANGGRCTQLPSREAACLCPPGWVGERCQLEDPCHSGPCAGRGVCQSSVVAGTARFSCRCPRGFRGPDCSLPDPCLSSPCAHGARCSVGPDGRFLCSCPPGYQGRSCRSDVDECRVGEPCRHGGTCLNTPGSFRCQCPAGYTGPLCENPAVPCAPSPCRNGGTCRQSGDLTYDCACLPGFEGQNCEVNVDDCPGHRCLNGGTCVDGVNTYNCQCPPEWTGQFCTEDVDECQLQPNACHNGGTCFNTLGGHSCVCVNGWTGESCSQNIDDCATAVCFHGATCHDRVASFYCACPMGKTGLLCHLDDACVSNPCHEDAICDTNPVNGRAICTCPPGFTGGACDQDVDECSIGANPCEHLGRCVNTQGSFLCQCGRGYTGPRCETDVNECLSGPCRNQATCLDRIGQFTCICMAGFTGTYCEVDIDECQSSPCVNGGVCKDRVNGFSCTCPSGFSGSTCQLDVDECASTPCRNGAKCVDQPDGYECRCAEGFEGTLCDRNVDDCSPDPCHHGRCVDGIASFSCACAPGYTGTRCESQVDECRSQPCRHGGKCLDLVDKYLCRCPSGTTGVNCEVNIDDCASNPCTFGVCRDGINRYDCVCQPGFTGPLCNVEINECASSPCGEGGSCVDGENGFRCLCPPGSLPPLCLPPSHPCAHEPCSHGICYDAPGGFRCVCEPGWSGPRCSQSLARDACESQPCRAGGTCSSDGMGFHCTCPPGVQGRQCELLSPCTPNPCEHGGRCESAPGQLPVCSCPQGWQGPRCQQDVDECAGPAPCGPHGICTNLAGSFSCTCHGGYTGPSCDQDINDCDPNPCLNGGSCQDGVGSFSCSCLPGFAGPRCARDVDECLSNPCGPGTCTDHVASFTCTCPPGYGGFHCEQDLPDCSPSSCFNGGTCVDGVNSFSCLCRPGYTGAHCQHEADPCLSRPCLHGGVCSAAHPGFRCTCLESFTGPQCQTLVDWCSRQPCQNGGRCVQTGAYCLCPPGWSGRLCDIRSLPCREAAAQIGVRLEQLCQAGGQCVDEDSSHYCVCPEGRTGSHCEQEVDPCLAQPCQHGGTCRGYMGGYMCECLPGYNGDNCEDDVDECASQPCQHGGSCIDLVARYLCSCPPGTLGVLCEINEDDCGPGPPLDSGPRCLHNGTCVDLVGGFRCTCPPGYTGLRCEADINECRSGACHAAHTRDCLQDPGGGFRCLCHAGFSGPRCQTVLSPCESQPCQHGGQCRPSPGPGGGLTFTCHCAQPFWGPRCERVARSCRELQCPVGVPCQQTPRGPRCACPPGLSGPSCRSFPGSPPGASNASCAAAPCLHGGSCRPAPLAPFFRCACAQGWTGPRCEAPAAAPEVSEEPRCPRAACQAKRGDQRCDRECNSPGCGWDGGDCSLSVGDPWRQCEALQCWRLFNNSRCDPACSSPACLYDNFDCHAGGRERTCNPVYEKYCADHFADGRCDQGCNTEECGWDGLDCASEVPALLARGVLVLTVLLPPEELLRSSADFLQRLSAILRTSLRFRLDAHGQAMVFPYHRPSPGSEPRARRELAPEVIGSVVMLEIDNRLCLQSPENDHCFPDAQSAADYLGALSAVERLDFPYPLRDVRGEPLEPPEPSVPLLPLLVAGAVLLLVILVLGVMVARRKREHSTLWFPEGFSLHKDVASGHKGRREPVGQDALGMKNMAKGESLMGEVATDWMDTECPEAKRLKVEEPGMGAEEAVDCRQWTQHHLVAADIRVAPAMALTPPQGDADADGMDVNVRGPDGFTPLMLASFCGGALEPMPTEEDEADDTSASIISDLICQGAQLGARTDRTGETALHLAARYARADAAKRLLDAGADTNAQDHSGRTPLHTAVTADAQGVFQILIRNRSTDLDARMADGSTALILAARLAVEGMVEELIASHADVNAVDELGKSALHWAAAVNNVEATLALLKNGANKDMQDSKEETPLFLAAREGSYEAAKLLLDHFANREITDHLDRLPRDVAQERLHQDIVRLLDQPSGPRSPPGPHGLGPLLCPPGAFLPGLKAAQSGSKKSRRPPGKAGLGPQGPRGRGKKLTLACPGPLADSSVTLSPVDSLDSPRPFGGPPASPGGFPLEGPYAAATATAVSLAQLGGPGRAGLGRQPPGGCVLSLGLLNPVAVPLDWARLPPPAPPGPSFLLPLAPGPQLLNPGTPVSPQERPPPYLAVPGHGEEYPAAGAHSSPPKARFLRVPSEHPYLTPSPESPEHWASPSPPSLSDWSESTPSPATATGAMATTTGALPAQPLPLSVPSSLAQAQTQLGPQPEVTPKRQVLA
Assay [20] can be described thus: probe aEGFR binding to arrayed compounds – biochemical, biotinylated probe, 635/667 nm fluorescence, primary screen (AID 1097).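 Note: probe is a biotinylated anti-EGFR antibody binding compounds printed on slides; score combines fluorescence near 667 nm and signal to noise of each spot.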 As to conditions: small-molecule microarray, higher = more signal.

Activity calls are given as the source filed them.

Consider `COCCOC(=O)N1C(=O)[C@@]2(c3cc(C#Cc4ccc(OC)cc4)ccc31)[C@H](C(N)=O)[C@H]1C(=O)O[C@H](c3ccccc3)[C@H](c3ccccc3)N1[C@@H]2c1ccc(O)cc1`, for which the composite z-score in assay [1] was -0.39; in assay [2] it was -0.343; in [3], -0.167; in assay [4], -0.206; in [5] it was -1.64; in assay [6], -0.55. Further, the composite z-score in assay [7] is -0.297; in assay [9], -1.05; in assay [10], -0.376; in assay [11], -1.57; in [15], -0.839; in [17], -0.264. In addition, the composite z-score in assay [18] is -2.13; in assay [19] it was -1.35; in [20], -0.627. Further, the z-score in assay [8] is 0.961 (inactive); in [12] it was -0.613 (inactive); in [13], -0.0532 (inactive); in assay [14] it was 0.333 (inactive); in assay [16], 1.84 (inactive).

Take `[N-]=[N+]=Nc1ccccc1C[C@]1(C(=O)N2CCCCC2)N=C(c2ccc(OCCCO)cc2)O[C@H]1c1ccccc1N=[N+]=[N-]`: the composite z-score in assay [1] was 0.368; in [2], -0.155; in assay [3], 0.14; in assay [4], 0.771; in assay [5], 1.53; in assay [6] it was 1.71. In addition, the composite z-score in assay [7] was 1.01; in assay [9] it was 0.991; in assay [10] it was -0.305; in assay [11] it was 1.56; in assay [15] it was 3.48; in [17], 0.512. The composite z-score amounted to 0.471 in [18], 1.05 in [19] and 0.277 in [20]. The z-score is -1.68 (inactive) in [8]; 0.0343 (inactive) in [12]; -10.4 (active) in assay [13]; 1.51 (inactive) in assay [14]; -0.204 (inactive) in [16].

As for `O=C1C2C=CC(C(O)c3cccc4ccccc34)N(n3cnnc3)C2C(=O)N1Cc1ccccc1` (stereo not given), the composite z-score amounted to 1.45 in assay [1]; 0.0748 in assay [2]; 0.737 in assay [3]; 0.774 in assay [4]; 0.309 in assay [5]; 0.704 in assay [6]. Also, the composite z-score was 0.821 in [7]; 1.8 in assay [9]; 0.506 in assay [10]; -0.117 in [11]; 0.846 in assay [15]; 0.93 in assay [17]. Moreover, the composite z-score in assay [18] came to 0.56; in assay [19] it was 0.467; in assay [20], 0.804. Further, the z-score is -0.259 (inactive) in assay [8]; -26.6 (active) in assay [12]; -16.1 (active) in [13]; -0.0039 (inactive) in assay [14]; -1.18 (inactive) in assay [16].

`C[N+](C)(C)CCCC[C@@H]1NC(=O)[C@H]2C[C@@H](C(=O)O)[C@@H](c3cccc(OCCO)c3)N2C1=O`: the composite z-score in assay [1] was 2.11; in assay [2], 1.85; in assay [3], 0.676; in [4], 0.788; in assay [5], 1.01; in [6], 2.81. The composite z-score in assay [7] was 1.44; in assay [9], 1.65; in assay [10] it was 1.88; in [11], 1.54; in assay [15], 3.79; in assay [17], 1.5. Besides, the composite z-score was 1.83 in assay [18], 1.1 in assay [19] and 1.06 in assay [20]. In addition, the z-score in [8] was -0.698 (inactive); in [12], -1.28 (inactive); in assay [13] it was -0.362 (inactive); in assay [14], -0.498 (inactive); in assay [16] it was 0.0136 (inactive).

Take `CC(C)(C)OC(=O)CC[C@]1(C(=O)NCC(O)CO)N=C(c2ccc(OCCCO)cc2)O[C@H]1c1ccccc1CN=[N+]=[N-]` (stereo not given in full): the composite z-score is 1.32 in assay [1]; 2.46 in [2]; 0.314 in assay [3]; 0.922 in assay [4]; 1.68 in assay [5]; 2.09 in assay [6]. Also, the composite z-score in assay [7] is 0.722; in [9] it was 1.68; in assay [10], -0.0024; in [11], 1.06; in [15], 3.59; in assay [17] it was 0.716. For the same compound, the values for the composite z-score in assay [18], in assay [19] and in assay [20] were 0.27, 1.08 and 0.61, respectively. The z-score is 2.4 (inactive) in assay [8]; -0.624 (inactive) in assay [12]; -0.867 (inactive) in [13]; -0.859 (inactive) in [14]; 0.301 (inactive) in assay [16].

The record behind these values is PubChem BioAssay.
